Assay results as given in PubChem BioAssay AID2283302 (EPA ToxCast).
Inconclusive results are not listed. The source made the active and inactive calls. The calls were made as follows: active = hit-call score of the fitted dose curve at least 0.9, where 1 is the maximum; inconclusive = response in the unintended direction; inactive = score below 0.9.

These compounds were tested against rat Gamma-HydroxyButyrate Receptor (GHB), Tspan17 (gene 306771) (UniProt Q4V8E0) (assay: NVS_GPCR_rGHB: NovaScreen (NVS) G Protein-Coupled Receptor Assay for rat Gamma-HydroxyButyrate Receptor (GHB)).
Experimental: NVS_GPCR_rGHB is a biochemical, single-readout assay that uses extracted gene-proteins from Rat forebrain in a tissue-based cell-free assay. Measurements were taken 1 hour after chemical dosing in a 48-well plate.NVS_GPCR_rGHB is one of one assay component(s) measured or calculated from the NVS_GPCR_rGHB assay. It is designed to make measurements of radioligand binding, a form of binding reporter, as detected with scintillation counting signals by Filter-based radiodetection technology.Data from the assay component NVS_GPCR_rGHB was analyzed into 1 assay endpoint. This assay endpoint, NVS_GPCR_rGHB, was analyzed in the positive analysis fitting direction relative to DMSO as the negative control and baseline of activity. Using a type of binding reporter, loss-of-signal activity can be used to understand changes in the binding as they relate to the gene Tspan17. Furthermore, this assay endpoint can be referred to as a primary readout, because the performed assay has only produced 1 assay endpoint. To generalize the intended target to other relatable targets, this assay endpoint is annotated to the gpcr intended target family, where the subfamily is metabotropic glutamate receptor.
Binding assays used specific radioligands (tritiated, iodinated) with non-radioactive competitive displacement ligands in agonist or antagonist protocols (as indicated) and various reference compounds and inhibitors to titrate specific binding to receptors and transporters. Most enzyme assays (CYPs, kinases, phosphatases, proteases, HDACs) used recombinant protein and specific substrates (fluorescence mostly, some colorimetric and radioactive) and inhibitors, followed by a biochemical separation of substrate and product. All assays for the biochemical HTS were initially run in duplicate at a single concentration (10 uM for CYP450 assays and 25 uM for all others). Assay-chemical combinations meeting a pre-defined threshold (e.g., 30% inhibition and other criteria defined below) were then run in singleton concentration-response format with maximum concentration of 20 uM for CYPs and 50 uM for all others. Each assay was run with positive and negative controls, and concurrent controls on every plate. The follow-up (secondary) screen tested active chemical-pairs in concentration series, as well as a few additional assays not tested in the primary screen, some selected negative inactives, and several cases re-run in the concentration series for confirmatory purposes.

Sequence of rat Gamma-HydroxyButyrate Receptor (GHB), Tspan17 (gene 306771) (Q4V8E0 whole entry, looked up): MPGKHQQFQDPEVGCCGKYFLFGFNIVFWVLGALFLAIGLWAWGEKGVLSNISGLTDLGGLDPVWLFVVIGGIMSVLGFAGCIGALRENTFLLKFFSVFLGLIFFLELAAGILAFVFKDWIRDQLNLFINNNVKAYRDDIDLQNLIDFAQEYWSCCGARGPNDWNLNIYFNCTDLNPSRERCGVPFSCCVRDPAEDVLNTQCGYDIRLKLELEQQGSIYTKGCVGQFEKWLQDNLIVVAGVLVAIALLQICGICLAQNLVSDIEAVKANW

With Cn1c(=O)cc(Oc2ccc(F)cc2F)c2cnc(NCC(C)(C)O)nc21 as the compound, how does the AC50 read?
Its AC50 is 0.166 µM (active).

Which outcome does the source give for COC(=O)CSc1cc(N=c2sc(=O)n3n2CCCC3)c(F)cc1Cl here?
The outcome was “inactive”.

With Cc1cccc(Nc2cc(Cl)nc(SCC(=O)O)n2)c1C as the compound, how does the AC50 read?
The AC50 was 19.2 µM (active).

With O=C(O)c1cccc(N(Cc2cccnc2)c2ccc(OC(F)F)c(OC(F)F)c2)c1 as the compound, how does the outcome read?
The outcome was “inactive”.
